{"source": "PubChem BioAssay (EPA / NIEHS)", "key": {"[1]": {"experiment": "IUF_NPC1_cytotoxicity_72hr: Cytotoxicity Assessment at 72 hours in the Leibniz Research Institute for Environmental Medicine (IUF) Neural Progenitor Cell Proliferation Assay (NPC1) (AID 2284332);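 also: rising LDH signal means more cytotoxicity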", "procedure,_shortened": "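LDH in supernatant, resazurin→resorufin fluorescence (RFU), 72 h exposure, no re-dosing. Cells: primary hNPC spheres, one per well, EGF+FGF medium, 37C/5% CO2, pH 7.2-7.6. Fit: positive direction vs baseline and dynamic range.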"}, "[2]": {"experiment": "CCTE_Mundy_HCI_iCellGluta_NOG_NeuronCount: CCTE's Neurite Outgrowth Assay in iCellGluta cells for Neuron Count, Mundy Lab (AID 2284340);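 also: cells fixed about 48 h after compound addition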", "procedure,_shortened": "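Neuron count read by automated high-content imaging of Hoechst 33342 and betaIII-tubulin/Alexa Fluor-488 labelling in human iPSC glutamatergic neurons. Activity fitted relative to DMSO.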"}, "[3]": {"experiment": "CCTE_Mundy_HCI_iCellGluta_NOG_NeuriteCount: CCTE's Neurite Outgrowth Assay in iCellGluta cells for Neurite Count, Mundy Lab (AID 2284342);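 also: chemical exposure about 48 hours starting 2 hours after plating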"}, "IYD (gene 389434)": {"system": "IYD (gene 389434)", "experiment": "CCTE_GLTED_hIYD: CCTE's human Iodotyrosine Deiodinase (xIYD) Inhibition Assay, Great Lakes Toxicology and Ecology Division (GLTED) Lab (AID 2284317);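 also: iodide freed from monoiodotyrosine measured by cerium arsenite color change at 420 nm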", "procedure,_shortened": "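Cell-free; baculovirus/insect-cell hIYD + MIT substrate + chemical, 3 h. Dowex column cleanup, then Ce4+/As3+ Sandell-Kolthoff read at A420 nm. Triplicate plates; normalized to 3-nitro-L-tyrosine (positive) and DMSO/NaOH (solvent).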"}, "[4]": {"experiment": "TAMU_PeakParms_SingleDonor1434_Asystole: Texas A&M University (TAMU) 1.5-hr Human Induced Pluripotent Stem Cell (iPSC)-derived Cardiomyocytes Calcium (Ca+2) Flux Assay for Cardiotoxicity: Asystole (quiescence of beating) (AID 2284328)", "procedure,_shortened": "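Average Ca2+-flux peak frequency (beats/s) was recorded in single-donor iPSC-derived cardiomyocytes after 90 min exposure (0.2–100 uM final, 0.5% DMSO). Asystole POD set as EC95 against DMSO, no preprocessing.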"}, "[5]": {"experiment": "CCTE_Deisenroth_5AR_NBTE_donor: CCTE's 5alpha-reductase NanoBRET Target Engagement Assay […], Deisenroth Lab (AID 2284319; active = hit-call score of the fitted dose curve at least 0.9, where 1 is the maximum; inactive = score below 0.9)", "settings": "actives raise or lower the signal", "procedure,_shortened": "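HEK293T cells were reverse transfected with an SRD5A2-NanoLuc vector for 20 h, exposed to test chemical (8 points, 10 nM - 29.9 uM) for 3 h, then testosterone tracer for 2 h more. Donor luminescence (460 nm) was read; bidirectional fit versus DMSO.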"}, "[6]": {"experiment": "CCTE_Deisenroth_5AR_NBTE_acceptor: CCTE's 5alpha-reductase NanoBRET Target Engagement Assay - Autofluorescence Screen, Deisenroth Lab (AID 2284321; active = hit-call score of the fitted dose curve at least 0.9, where 1 is the maximum; inactive = score below 0.9;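 also: compound fluorescence in the acceptor channel under 460 nm excitation flags autofluorescence artifacts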)", "settings": "actives raise or lower the signal", "procedure,_shortened": "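Autofluorescence counter-screen: chemicals at an assumed nominal 100 uM in DMSO were scanned in three independent runs with 460 nm excitation. Gain or loss of acceptor signal was fitted bidirectionally against DMSO.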"}, "SRD5A2 (gene 6716)": {"system": "SRD5A2 (gene 6716)", "experiment": "CCTE_Deisenroth_5AR_NBTE_ratio: CCTE's 5alpha-reductase NanoBRET Target Engagement Assay - Ratio, Deisenroth Lab (AID 2284322; active = hit-call score of the fitted dose curve at least 0.9, where 1 is the maximum; inactive = score below 0.9)", "settings": "actives raise or lower the signal", "procedure,_shortened": "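SRD5A2-NanoLuc HEK293T; cmpd 10 nM-29.9 uM, 3 h preinc + testosterone tracer 2 h; NanoBRET ratio 650/460; bidirectional fit vs DMSO.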"}, "SERPINA7 (gene 6906)": {"system": "SERPINA7 (gene 6906)", "experiment": "CCTE_GLTED_hTBG: CCTE's human Thyroxine-binding Globulin (TBG) Inhibition Assay, Great Lakes Toxicology and Ecology Division (GLTED) Lab (AID 2284343);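 also: active chemicals lower fluorescence versus DMSO baseline by displacing probe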", "procedure,_shortened": "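Fluorescence (ex 380/em 475) reports ANSA displaced from human TBG after a 2 h incubation with test chemical, without cells. Loss of signal indicates displacement, with DMSO serving as baseline.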"}, "[7]": {"experiment": "CCTE_Deisenroth_H295R-HTRF_384WELL_ESTRADIOL: CCTE's H295R-HTRF Assay Evaluation of Estradiol Concentration, Deisenroth Lab (AID 2284361; active = hit-call score of the fitted dose curve at least 0.9, where 1 is the maximum; inactive = score below 0.9)", "settings": "actives raise or lower the signal", "procedure,_shortened": "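Estradiol secreted into medium by H295R adrenocortical cells, quantified by HTRF after 48 h dosing over a nine-point 0.001 - 100 uM final range; gain or loss versus DMSO. Parallel ATP-luminescence viability readout; n=5 experiments.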"}, "[8]": {"experiment": "CCTE_Deisenroth_H295R-HTRF_384WELL_TESTOSTERONE: CCTE's H295R-HTRF Assay Evaluation of Testosterone Concentration, Deisenroth Lab (AID 2284373; active = hit-call score of the fitted dose curve at least 0.9, where 1 is the maximum; inactive = score below 0.9)", "settings": "actives raise or lower the signal", "procedure,_shortened": "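H295R cells were acclimated 24 h, then exposed 48 h to nine concentrations (0.001–100 uM final) in technical triplicate, n=5. Testosterone in conditioned medium was measured by HTRF (em 620/665 nm). Fitting was bidirectional versus DMSO; CellTiter-Glo viability ran on the same plates.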"}, "[9]": {"experiment": "CCTE_Deisenroth_H295R-HTRF_384WELL_CTOX: Cytotoxicity Assessment in CCTE's H295R-HTRF Assay, Deisenroth Lab (AID 2284380)", "procedure,_shortened": "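Luminescent ATP viability readout (CellTiter-Glo 2.0), multiplexed on plates used for hormone sampling, after 48 h chemical exposure. Human H295R cells; final concentrations 0.001–100 uM in nine steps, technical triplicates, five experiments; DMSO baseline.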"}}, "note": "Results filed as inconclusive are left out. The source holds several records for some structures; these can differ, active in one and inactive in another. Activity calls are given as the source filed them. The calls were made as follows, unless noted: active = hit-call score of the fitted dose curve at least 0.9, where 1 is the maximum; inconclusive = response in the unintended direction; inactive = score below 0.9."}
{"smiles": "CCC(C)(C)C(=O)OC1=C(c2ccc(Cl)cc2Cl)C(=O)OC12CCCCC2", "values": [{"measurement": "outcome", "setting": "[1]", "value": "inactive"}, {"measurement": "outcome", "setting": "[2]", "value": "inactive"}, {"measurement": "outcome", "setting": "[3]", "value": "inactive"}]}
{"smiles": "CC1(C)C(C=C(Cl)Cl)C1C(=O)OC(C#N)c1ccc(F)c(Oc2ccccc2)c1", "note": "(stereo not drawn)", "values": [{"measurement": "outcome", "setting": "[1]", "value": "inactive"}, {"measurement": "AC50", "setting": "[2]", "value": "49.9 µM (active)"}, {"measurement": "outcome", "setting": "[2]", "value": "inactive"}, {"measurement": "AC50", "setting": "[3]", "value": "22.3 µM (active)"}, {"measurement": "outcome", "setting": "[3]", "value": "inactive"}]}
{"smiles": "CCOCN(C(=O)CCl)c1c(C)cccc1CC", "values": [{"measurement": "outcome", "setting": "IYD (gene 389434)", "value": "inactive"}, {"measurement": "outcome", "setting": "[4]", "value": "inactive"}]}
{"smiles": "CCC(C)(NC(=O)c1cc(Cl)c(C)c(Cl)c1)C(=O)CCl", "note": "(stereo not drawn)", "values": [{"measurement": "outcome", "setting": "[5]", "value": "inactive"}, {"measurement": "outcome", "setting": "[6]", "value": "inactive"}, {"measurement": "outcome", "setting": "SRD5A2 (gene 6716)", "value": "inactive"}]}
{"smiles": "ClC1C(Cl)C(Cl)C(Cl)C(Cl)C1Cl", "note": "(stereo not drawn)", "values": [{"measurement": "outcome", "setting": "[5]", "value": "inactive"}, {"measurement": "outcome", "setting": "[6]", "value": "inactive"}, {"measurement": "outcome", "setting": "SRD5A2 (gene 6716)", "value": "inactive"}, {"measurement": "outcome", "setting": "[4]", "value": "inactive"}]}
{"smiles": "COP(=S)(OC)Oc1ccc(SC)c(C)c1", "values": [{"measurement": "AC50", "setting": "SERPINA7 (gene 6906)", "value": "12 µM (active)"}]}
{"smiles": "CCC(C)Nc1c([N+](=O)[O-])cc(C(C)(C)C)cc1[N+](=O)[O-]", "note": "(stereo not drawn)", "values": [{"measurement": "outcome", "setting": "[5]", "value": "inactive"}, {"measurement": "outcome", "setting": "[6]", "value": "inactive"}, {"measurement": "outcome", "setting": "SRD5A2 (gene 6716)", "value": "inactive"}, {"measurement": "AC50", "setting": "SERPINA7 (gene 6906)", "value": "22.3 µM (active)"}]}
{"smiles": "O=C(NC(=O)c1c(F)cccc1F)Nc1ccc(OC(F)(F)C(F)OC(F)(F)F)c(Cl)c1", "note": "(stereo not drawn)", "values": [{"measurement": "AC50", "setting": "SERPINA7 (gene 6906)", "value": "25 µM (active)"}]}
{"smiles": "O=S1OCC2C(CO1)C1(Cl)C(Cl)=C(Cl)C2(Cl)C1(Cl)Cl", "note": "(stereo not drawn)", "values": [{"measurement": "outcome", "setting": "[5]", "value": "inactive"}, {"measurement": "outcome", "setting": "[6]", "value": "inactive"}, {"measurement": "outcome", "setting": "SRD5A2 (gene 6716)", "value": "inactive"}, {"measurement": "outcome", "setting": "[4]", "value": "inactive"}, {"measurement": "outcome", "setting": "[1]", "value": "inactive"}, {"measurement": "AC50", "setting": "[2]", "value": "13.8 µM (active)"}, {"measurement": "AC50", "setting": "[3]", "value": "23 µM (active)"}]}
{"smiles": "CNC(=O)CSP(=S)(OC)OC", "values": [{"measurement": "outcome", "setting": "[1]", "value": "inactive"}, {"measurement": "outcome", "setting": "[2]", "value": "inactive"}, {"measurement": "outcome", "setting": "[3]", "value": "inactive"}, {"measurement": "outcome", "setting": "[7]", "value": "inactive"}, {"measurement": "outcome", "setting": "[8]", "value": "inactive"}, {"measurement": "outcome", "setting": "[9]", "value": "inactive"}]}
{"smiles": "CN1CSC(=S)N(C)C1", "values": [{"measurement": "outcome", "setting": "[4]", "value": "inactive"}]}
{"smiles": "CCCN(CCOc1c(Cl)cc(Cl)cc1Cl)C(=O)n1ccnc1", "values": [{"measurement": "outcome", "setting": "IYD (gene 389434)", "value": "inactive"}, {"measurement": "outcome", "setting": "[5]", "value": "inactive"}, {"measurement": "outcome", "setting": "[6]", "value": "inactive"}, {"measurement": "outcome", "setting": "SRD5A2 (gene 6716)", "value": "inactive"}, {"measurement": "AC50", "setting": "[7]", "value": "0.00173 µM (active)"}, {"measurement": "AC50", "setting": "[8]", "value": "0.322 µM (active)"}, {"measurement": "outcome", "setting": "[9]", "value": "inactive"}]}
{"smiles": "CC(C)N(C(=O)COc1nnc(C(F)(F)F)s1)c1ccc(F)cc1", "values": [{"measurement": "outcome", "setting": "[1]", "value": "inactive"}, {"measurement": "outcome", "setting": "[2]", "value": "inactive"}, {"measurement": "outcome", "setting": "[3]", "value": "inactive"}]}
{"smiles": "CC1(c2ccc(Oc3ccccc3)cc2)OC(=O)N(Nc2ccccc2)C1=O", "note": "(stereo not drawn)", "values": [{"measurement": "outcome", "setting": "[5]", "value": "inactive"}, {"measurement": "outcome", "setting": "[6]", "value": "inactive"}, {"measurement": "AC50", "setting": "SRD5A2 (gene 6716)", "value": "9.91 µM (active)"}, {"measurement": "outcome", "setting": "[1]", "value": "inactive"}, {"measurement": "AC50", "setting": "[2]", "value": "50 µM (active)"}, {"measurement": "outcome", "setting": "[3]", "value": "inactive"}]}
